PubChem BioAssay
Calls of active or inactive are those of the source.

Tests used:
[1] = test system: Plasmodium falciparum Sir2 (PF13_0152, Sir2A); assay: Plasmodium falciparum Sir2A binding compounds – biochemical, small-molecule microarray, 635 nm fluorescence, primary screen (AID 1098); settings: fluorescence 635 nm, higher = more signal;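 further: score merges spot fluorescence intensity with its signal-to-noise ratio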
[2] = probe aDKK1 binding to arrayed compounds – biochemical, biotinylated probe, 635/667 nm fluorescence, primary screen (AID 1099); settings: small-molecule microarray, higher = more signal;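 further: score merges 667nm spot fluorescence with signal to noise across triplicate slides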
[3] = probe aCHRDL2 binding to arrayed compounds – biochemical, biotinylated probe, 635/667 nm fluorescence, primary screen (AID 1100); settings: small-molecule microarray, higher = more signal
[4] = change in splice reporter luminescence, either direction, cell-based, HEK293, spliceosome inhibition project, primary screen (AID 1101); settings: HEK293 splicing luciferase reporter, 24 h, higher = more signal, called active from +8 up or from −8 down;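 further: HEK293 cells carrying a splicing-competent luciferase reporter gene; test concentration not given here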
[5] = molecular target: Fibroblast growth factor 10 (Homo sapiens) (UniProt O15520); assay: compounds binding fibroblast growth factor 10 – biochemical, small-molecule microarray, 635 nm fluorescence, primary screen (AID 1102); settings: FGF10 binding, fluorescence 635 nm, higher = more signal
[6] = test system: glycogen synthase kinase-3 (GSK3A per assay name; protocol says GSK3B); assay: compounds binding glycogen synthase kinase-3 – biochemical, small-molecule microarray, 635 nm fluorescence, GSK3A, primary screen (AID 1103); settings: fluorescence 635 nm, higher = more signal; further: the record names both GSK3A and GSK3B
[7] = molecular target: Epidermal growth factor receptor (Homo sapiens) (UniProt P00533); assay: compounds binding epidermal growth factor receptor – biochemical, small-molecule microarray, 635 nm fluorescence, primary screen (AID 1104); settings: EGFR binding, higher = more signal;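 further: score merges 667 nm emission intensity with spot signal to noise over triplicate slides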
[8] = molecular target: Follistatin-related protein 3 (Homo sapiens) (UniProt O95633); assay: compounds binding follistatin-related protein 3 – biochemical, small-molecule microarray, 635 nm fluorescence, primary screen (AID 1105); settings: FSTL3 binding, higher = more signal;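 further: score merges emission near 667 nm and signal to noise per printed spot across three slides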
[9] = molecular target: Dickkopf-related protein 1 (Homo sapiens) (UniProt O94907); assay: small molecules binding DKK1 protein – biochemical, small-molecule microarray, 635 nm fluorescence scan, primary screen (AID 1106); settings: higher = more signal;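 further: score merges emission near 667 nm with signal to noise over three replicate slides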
[10] = test system: Inhibin beta A chain (activin A); assay: small molecules binding activin A – biochemical, small-molecule microarray, 635 nm fluorescence scan, primary screen (AID 1107); settings: INHBA, higher = more signal;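 further: mouse activin A protein probed at 4.33 µg/mL on printed slides; score merges bound-protein fluorescence near 667 nm with spot signal-to-noise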
[11] = test system: Human papillomavirus type 1a protein E7 (residues 44-93); assay: small molecules binding HPV E7 44-93 – biochemical, small-molecule microarray, residues 44-93, 635 nm fluorescence, primary screen (AID 1108); settings: fluorescence 635 nm, higher = more signal;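 further: E7 fragment applied at 1 µg/mL in TBST for 1 h at 4 C; score combines spot fluorescence with its signal to noise ratio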
[12] = hepatitis C replication reporter changes, two-sided – Huh7 cells, luciferase reporter, HCV replication inhibitor project, primary screen (AID 1109); settings: Huh7 HCV replicon luciferase reporter, 48 h; higher = more signal;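 further: huh7 hepatoma cells harbouring a luciferase neomycin HCV replicon reporter; luciferase luminescence as measure of HCV replicon replication; test concentration not given here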
[13] = molecular target: Left-right determination factor 2 (Homo sapiens) (UniProt O00292); assay: small molecules binding LEFTY2 protein – biochemical, small-molecule microarray, 635 nm fluorescence scan, primary screen (AID 1110); settings: higher = more signal
[14] = molecular target: Calmodulin-1 (Homo sapiens) (UniProt P0DP23); assay: small molecules binding calmodulin-1 with EGTA – biochemical, small-molecule microarray, Cy5-labelled CALM1, profiling panel (AID 1111); settings: Cy5-CALM1 binding fluorescence, higher = more signal;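 further: labelled calmodulin applied in Tris saline Tween buffer holding calcium plus EGTA and DTT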
[15] = molecular target: Calmodulin-1 (Homo sapiens) (UniProt P0DP23); assay: small molecules binding Ca-loaded calmodulin-1 – biochemical, small-molecule microarray, Cy5-labelled CALM1, plus calcium, artefact control for SMM control-protein annotation, profiling panel (AID 1112); settings: Cy5-CALM1 binding fluorescence, higher = more signal;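 further: score merges spot fluorescence with signal to noise from triplicate slides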
[16] = probe aWnt5a binding to arrayed compounds – biochemical, biotinylated probe, 635/667 nm fluorescence, primary screen (AID 1113); settings: small-molecule microarray, higher = more signal;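 further: score merges 667 nm fluorescence intensity with signal-to-noise per printed feature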
[17] = probe aShh binding to arrayed compounds – biochemical, biotinylated probe, 635/667 nm fluorescence, primary screen (AID 1114); settings: small-molecule microarray, higher = more signal;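 further: probe is biotin-labelled aShh protein from a stem cell growth factor screen; measures binding of labelled protein to compounds printed on the slide; score merges feature fluorescence at 667 nm with signal-to-noise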
[18] = probe aNog binding to arrayed compounds – biochemical, biotinylated probe, 635/667 nm fluorescence, primary screen (AID 1115); settings: small-molecule microarray, higher = more signal;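 further: probe is biotinylated aNog protein used at 0.15 µg/mL for 1 h at 4 C; z-score combines 667 nm fluorescence of each spot with its signal to noise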
[19] = molecular target: Torsin-1A-interacting protein 1 (Homo sapiens) (UniProt Q5JTV8); assay: compound microarray binding of lysate hLAP1 – cell lysate, small-molecule microarray, COS7 lysate, 635/667 nm fluorescence, primary screen (AID 1116); settings: 635 nm fluorescence, higher = more signal
[20] = molecular target: Alpha-bungarotoxin (Bungarus multicinctus) (UniProt P60615); assay: compounds binding labelled alpha-BTX control protein – biochemical, small-molecule microarray, Alexa647 label, 635/667 nm fluorescence, artefact control for SMM control protein annotation, profiling panel (AID 1117); settings: alpha-BTX-A647 binding fluorescence, higher = more signal
Chain of Alpha-bungarotoxin (Bungarus multicinctus) (P60615 whole entry, looked up): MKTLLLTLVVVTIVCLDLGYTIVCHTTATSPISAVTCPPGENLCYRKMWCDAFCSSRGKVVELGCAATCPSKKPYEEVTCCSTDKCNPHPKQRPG

Chain of Torsin-1A-interacting protein 1 (Homo sapiens) (Q5JTV8 whole entry, looked up): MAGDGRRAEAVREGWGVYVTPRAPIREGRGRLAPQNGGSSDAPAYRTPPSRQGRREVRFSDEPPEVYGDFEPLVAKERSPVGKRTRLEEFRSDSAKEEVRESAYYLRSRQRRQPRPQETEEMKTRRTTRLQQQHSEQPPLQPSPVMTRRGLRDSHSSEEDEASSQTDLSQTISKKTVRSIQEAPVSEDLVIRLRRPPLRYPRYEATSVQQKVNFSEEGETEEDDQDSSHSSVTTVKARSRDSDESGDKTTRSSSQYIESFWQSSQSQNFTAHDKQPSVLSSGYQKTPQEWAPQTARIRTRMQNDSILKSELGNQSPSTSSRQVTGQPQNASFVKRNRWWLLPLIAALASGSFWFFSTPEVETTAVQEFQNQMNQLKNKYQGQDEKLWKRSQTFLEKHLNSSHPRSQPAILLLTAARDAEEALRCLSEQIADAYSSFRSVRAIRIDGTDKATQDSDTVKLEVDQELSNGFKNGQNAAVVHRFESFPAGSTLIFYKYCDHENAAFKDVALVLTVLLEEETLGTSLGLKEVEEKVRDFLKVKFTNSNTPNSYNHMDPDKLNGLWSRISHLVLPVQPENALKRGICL
Chain of Fibroblast growth factor 10 (Homo sapiens) (O15520 whole entry, looked up): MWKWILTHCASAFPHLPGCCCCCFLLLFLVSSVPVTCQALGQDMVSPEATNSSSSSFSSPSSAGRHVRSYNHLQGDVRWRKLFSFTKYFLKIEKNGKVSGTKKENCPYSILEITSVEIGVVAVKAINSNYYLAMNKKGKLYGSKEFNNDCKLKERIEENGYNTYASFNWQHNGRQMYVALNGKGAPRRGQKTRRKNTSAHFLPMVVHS
Chain of Follistatin-related protein 3 (Homo sapiens) (O95633 whole entry, looked up): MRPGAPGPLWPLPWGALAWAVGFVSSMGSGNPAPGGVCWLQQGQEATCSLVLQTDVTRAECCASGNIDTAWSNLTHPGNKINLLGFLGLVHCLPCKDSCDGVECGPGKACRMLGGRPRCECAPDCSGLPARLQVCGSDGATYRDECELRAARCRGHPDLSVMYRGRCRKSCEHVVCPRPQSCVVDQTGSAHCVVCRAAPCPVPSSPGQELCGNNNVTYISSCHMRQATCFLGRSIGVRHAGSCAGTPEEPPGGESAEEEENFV
Chain of Dickkopf-related protein 1 (Homo sapiens) (O94907 whole entry, looked up): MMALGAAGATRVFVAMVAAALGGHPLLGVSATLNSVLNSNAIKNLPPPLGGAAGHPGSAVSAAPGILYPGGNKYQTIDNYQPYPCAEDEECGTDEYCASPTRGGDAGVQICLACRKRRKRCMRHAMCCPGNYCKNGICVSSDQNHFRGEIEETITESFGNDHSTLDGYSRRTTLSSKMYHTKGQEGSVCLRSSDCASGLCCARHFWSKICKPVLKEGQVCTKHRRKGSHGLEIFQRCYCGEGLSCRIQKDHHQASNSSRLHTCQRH
Chain of Left-right determination factor 2 (Homo sapiens) (O00292 whole entry, looked up): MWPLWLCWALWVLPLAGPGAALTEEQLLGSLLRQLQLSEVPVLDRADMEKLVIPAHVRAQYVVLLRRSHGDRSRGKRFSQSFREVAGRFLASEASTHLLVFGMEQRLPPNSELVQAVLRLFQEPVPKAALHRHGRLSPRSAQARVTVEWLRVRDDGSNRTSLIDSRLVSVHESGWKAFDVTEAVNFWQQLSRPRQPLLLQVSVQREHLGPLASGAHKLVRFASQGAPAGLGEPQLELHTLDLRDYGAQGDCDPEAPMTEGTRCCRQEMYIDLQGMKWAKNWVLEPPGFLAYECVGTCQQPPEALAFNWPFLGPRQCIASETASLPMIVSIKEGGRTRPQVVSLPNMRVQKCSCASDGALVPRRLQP
Chain of Epidermal growth factor receptor (Homo sapiens) (P00533 whole entry, looked up): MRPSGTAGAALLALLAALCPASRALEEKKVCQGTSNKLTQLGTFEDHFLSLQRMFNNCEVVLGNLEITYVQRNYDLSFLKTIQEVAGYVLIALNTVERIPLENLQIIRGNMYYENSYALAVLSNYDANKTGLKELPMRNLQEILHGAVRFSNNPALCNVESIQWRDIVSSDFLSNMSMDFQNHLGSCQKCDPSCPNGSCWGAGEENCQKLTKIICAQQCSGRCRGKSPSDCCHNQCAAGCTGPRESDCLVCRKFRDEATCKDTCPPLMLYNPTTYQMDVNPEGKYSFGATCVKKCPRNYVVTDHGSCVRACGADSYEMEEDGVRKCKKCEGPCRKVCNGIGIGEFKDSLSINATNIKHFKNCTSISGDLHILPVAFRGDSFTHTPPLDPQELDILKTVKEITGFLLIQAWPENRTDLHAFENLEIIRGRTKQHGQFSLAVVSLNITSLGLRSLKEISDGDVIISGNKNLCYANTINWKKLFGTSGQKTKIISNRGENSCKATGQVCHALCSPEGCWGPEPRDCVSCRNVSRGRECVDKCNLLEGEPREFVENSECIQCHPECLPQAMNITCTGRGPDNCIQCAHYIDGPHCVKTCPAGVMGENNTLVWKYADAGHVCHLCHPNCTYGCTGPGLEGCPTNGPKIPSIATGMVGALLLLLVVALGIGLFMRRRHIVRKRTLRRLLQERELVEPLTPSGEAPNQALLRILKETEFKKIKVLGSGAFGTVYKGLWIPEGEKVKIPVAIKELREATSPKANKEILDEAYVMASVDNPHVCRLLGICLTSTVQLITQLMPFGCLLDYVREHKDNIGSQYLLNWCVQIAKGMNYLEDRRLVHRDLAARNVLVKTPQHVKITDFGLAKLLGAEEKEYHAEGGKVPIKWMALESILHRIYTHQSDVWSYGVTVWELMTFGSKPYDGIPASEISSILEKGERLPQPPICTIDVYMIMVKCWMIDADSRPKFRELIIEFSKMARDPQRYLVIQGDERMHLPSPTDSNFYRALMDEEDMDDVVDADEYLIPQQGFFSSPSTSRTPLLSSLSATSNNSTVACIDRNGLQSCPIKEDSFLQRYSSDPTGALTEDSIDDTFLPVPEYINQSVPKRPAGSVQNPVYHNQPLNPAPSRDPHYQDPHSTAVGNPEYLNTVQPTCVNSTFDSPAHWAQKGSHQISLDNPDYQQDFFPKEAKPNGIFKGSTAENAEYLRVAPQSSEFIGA

Compound | composite z-score [1] | composite z-score [2] | composite z-score [3] | z-score [4] | composite z-score [5] | composite z-score [6] | composite z-score [7] | composite z-score [8] | composite z-score [9] | composite z-score [10] | composite z-score [11] | z-score [12] | composite z-score [13] | composite z-score [14] | composite z-score [15] | composite z-score [16] | composite z-score [17] | composite z-score [18] | composite z-score [19] | composite z-score [20]
COc1ccc([Si](C)(C)[C@@H]2[C@@H](CCO)O[C@]3(C(=O)N(Cc4ccc(NC(=O)[C@H](C)O)cc4)c4ccccc43)[C@H]2C)cc1 | 1.3 | 0.305 | 0.161 | -4.19 (inactive) | 0.245 | 0.993 | 0.226 | 0.335 | 0.0302 | 0.316 | 1.39 | -5.23 | 0.0969 | 0.805 | -0.0051 | -0.12 | -0.0626 | 0.0169 | 0.694 | 0.94
CO[C@H]1COC(=O)[C@H](Cc2ccccc2)NC(=O)CC=C[C@@H](C)[C@H](OC)COC(=O)CC=C[C@@H]1C | 0.143 | 0.077 | -0.473 | -0.875 (inactive) | 0.323 | 0.418 | 0.44 | 0.532 | 0.898 | -0.405 | 0.482 | 0.401 | 1.11 | -0.0075 | -0.61 | -0.134 | 0.0022 | -0.0682 | 0.311 | 0.426
C=CCC(OC(C)=O)[C@@H]1[C@@H](N(Cc2cc3ccccc3o2)C(=O)c2ccc(C)cc2)c2cc(OCCCO)ccc2N1C(=O)c1ccc2ccccc2n1 (stereo not given in full) | -0.222 | 0.164 | 0.504 | -0.178 (inactive) | -0.146 | -0.216 | 0.311 | 0.0952 | -0.0273 | 1.51 | -0.185 | 0.725 | 0.21 | -0.197 | 0.574 | -0.148 | -0.043 | 0.421 | -0.0354 | 0.432
CC(C)C[C@@H]1NC(=O)[C@H](CC(C)C)NC(=O)[C@@]23C(=O)N[C@@H](Cc4ccccc4)C2[C@H](C)[C@@]2(C)O[C@H]2C3/C=C/CC/C=C/CNC1=O (stereo not given in full) | 1.05 | -0.233 | -0.406 | -0.218 (inactive) | 0.707 | 0.516 | 0.543 | 0.998 | 1.19 | 1.38 | 1.34 | -1.24 | 0.521 | 0.102 | -0.747 | -0.101 | -0.221 | -0.261 | 0.292 | 0.683
O=C1O[C@H](c2ccccc2)[C@H](c2ccccc2)N2[C@H]1[C@@H](C(=O)NC[C@H](O)c1ccccc1)[C@]1(C(=O)Nc3ccc(C#CC4(O)CCCCCC4)cc31)[C@H]2c1ccc(OCCO)cc1 | 1.03 | 0.539 | 0.713 | -0.717 (inactive) | 0.599 | 0.563 | 0.0371 | 0.411 | 0.0407 | 0.0385 | 1.27 | -2.41 | -0.12 | 0.67 | 0.623 | -0.0276 | -0.106 | 0.319 | 0.933 | 1.41
CCN1C(C)=C(C(=O)OC)[C@@H](c2ccccc2)N2C(=O)[C@@]3(C(=O)OC)O[C@@]12[C@@H]1C(=O)N(C)C(=O)[C@@H]13 | 0.736 | -0.0561 | -0.45 | -0.997 (inactive) | 1.25 | 0.622 | 0.471 | 1.41 | 1.1 | 0.613 | -0.592 | -0.0304 | 0.72 | 0.439 | -0.686 | -0.0882 | -0.283 | 0.372 | 0.426 | 1.19
